Test results: PubChem BioAssay (NCATS)
Results filed as inconclusive are left out. Values without a mark were called inactive. Active and inactive are the calls of the source. Calls follow the shape of the dose curve; as a rule, active = well fitted cell-killing curve with a large enough effect; inconclusive = small, poorly fitted or top-dose-only effect; inactive = flat fitted curve, though single readings scatter.

Assay: qHTS of pediatric cancer cell lines to identify multiple opportunities for drug repurposing: Primary screen for DAOY cells (AID 1347090);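 also: plate controls were DMSO for no effect and bortezomib for full effect; nearly all actives have a fitted effect of over 55% in size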
Conditions: DAOY medulloblastoma viability, CellTiter-Glo luminescence, 48 h; series mostly up to 46 µM; activity change, negative = cytotoxic: at the top concentration
Description: Drug repurposing or repositioning has been offered as a strategy for drug development in oncology programs. This approach has special potential for childhood cancers and other rare or orphan diseases, where the expected return on new drug development has been a disincentive to pharmaceuticals.
In this project we exploit the poly-pharmacology of drugs to discover new indications via phenotypic screening of a panel of 19 well-characterized cell lines derived from solid tumors seen in children and adolescents. The goal is to identify approved drugs with previously unrecognized anticancer properties that has the potential to reveal new mechanisms and biological processes involved in carcinogenesis or drug resistance. We employed a titration-based paradigm (quantitative high-throughput screening or qHTS), where all compounds were tested at multiple concentrations for their effect on cell viability. Concentration-response curves (CRCs) were derived directly from the primary screen, and both potency and efficacy values were used to identify compounds with robust bioactivity profiles. We screened the NIH Chemical Genomics Center (NCGC) Pharmaceutical Collection (NPC) and Mechanism Interrogation Plate (MIPE) small molecule collections of approved and investigational compounds against these cell lines; and measured metabolically active cells after 48 hours of compound treatment as a proxy for cell viability.
Assay Submitter: Nathalia J. Martinez, National Center for Advancing Translational Sciences, National Institutes of Health, Rockville, MD, USA; email: natalia.martinez@nih.gov
[1] Shen, M et al. Quantitative high-throughput phenotypic screening of pediatric cancer cell lines identifies multiple opportunities for drug repurposing. Oncotarget 2017 Dec 19;9(4):4758-4772. PMID 29435139.
The cells were obtained from University of North Carolina (UNC), Pediatric Preclinical Testing Program (PPT), and Coriell Institute (CI).
qHTS cell viability assay:
Cells were assayed in growth media at a density of 500-1,000 cells/well. Five microliters of cells were dispensed into 1,536-well, white, solid-bottom, TC-treated plates (Greiner Bio One) using a multidrop dispenser and incubated at 37 degrees C, 5% CO2, under a humidified atmosphere for 5 hours. Twenty-three nanoliters of compounds and controls (neutral control DMSO or positive control bortezomib at final concentration of 2.3 µM) were subsequently transferred by Kalypsys pintool. For primary screens, the MIPE collection was tested at 11-point dilutions (final concentrations range from 0.78 nM to 46 µM) and the NPC collection at 8-point dilutions (final concentrations range from 0.59 nM to 46 µM). Compounds tested in follow-up screens were assayed at 11-point dilutions. Cells were incubated for 48 hours, followed by addition of 3 uL of CellTiter-Glo (Promega). After a 15 min incubation at room temperature, samples were analyzed for luminescence intensity using a ViewLux High-throughput CCD imager equipped with clear filters.

With `CCCCOCCOCCOCc1cc2c(cc1CCC)OCO2` the Potency was “inactive”.

Point of comparison: `CC(=O)OCC1=C(C(=O)O)N2C(=O)[C@@H](NC(=O)Cc3cccs3)[C@H]2SC1`, “activity change, negative = cytotoxic” value 6.49%. Against it:
- C[C@]12CCC(=O)C=C1CC[C@@H]1[C@@H]2C(=O)C[C@@]2(C)[C@H]1CC[C@]2(O)C(=O)CO — lower, 5.37%
- CCOC(=O)C1=C(C)NC(C)=C(C(=O)OC)C1c1cccc(Cl)c1Cl (stereo not given) — lower, -11.8%
- COc1cc(Cc2cnc(N)nc2N)cc(OC)c1OC — lower, -3.66%
- CCC(=O)c1ccc2c(c1)N(CCCN(C)C)c1ccccc1S2 — lower, -3.4%
- CCN(CC)CC(=O)Nc1c(C)cccc1C — lower, -4.19%
- CCc1cccc(N(C)C(N)=Nc2cccc3ccccc23)c1 — lower, -20.3%
- COCCc1ccc(OCC(O)CNC(C)C)cc1 (stereo not given) — lower, -0.984%
- CC(=O)[C@@]1(O)CC[C@H]2[C@@H]3CCC4=CC(=O)CC[C@]4(C)[C@H]3CC[C@@]21C — lower, -4.53%
- C#CCN(C)CCCOc1ccc(Cl)cc1Cl — lower, -2.1%
- CC[N+](C)(C)c1cccc(O)c1 — lower, 4.68%
- O=C(CCCN1CCC(O)(c2cccc(C(F)(F)F)c2)CC1)c1ccc(F)cc1 — lower, -6.99%
- CN(C)C(=O)Oc1cccc([N+](C)(C)C)c1 — higher, 14.8%
- c1cnc(N2CCN(Cc3ccc4c(c3)OCO4)CC2)nc1 — lower, 1.08%
- CCCCNc1c(C(=O)OCC)c(C)nc2c1cnn2CC — lower, -27.6%
- CC(C)(Oc1ccc(CCNC(=O)c2ccc(Cl)cc2)cc1)C(=O)O — lower, -3.65%
- C=CCc1ccccc1OCC(O)CNC(C)C (stereo not given) — lower, -0.53%
- COc1ccc(CCN(C)CCCC(C#N)(c2cc(OC)c(OC)c(OC)c2)C(C)C)cc1OC (stereo not given) — lower, 1.06%
- CCCNC(C)C(=O)Nc1ccccc1C (stereo not given) — lower, 4.54%
- CC(C)(C)NCC(O)c1cc(O)cc(O)c1 (stereo not given) — lower, -2.31%
- Cc1ccc(=O)n(-c2ccccc2)c1 — higher, 9.51%
- CCCOc1ccccc1-c1nc2n[nH]nc2c(=O)[nH]1 — lower, -16.2%
- CCCCNC(=O)NS(=O)(=O)c1ccc(C)cc1 — lower, -2%
- CCn1nc(C(=O)O)c(=O)c2cc3c(cc21)OCO3 — lower, -0.0957%
- c1cc(CN2CCCCC2)cc(OCCCNc2nc3ccccc3s2)c1 — lower, -13.4%
- CC(=O)Oc1cc(C(C)C)c(OCCN(C)C)cc1C — higher, 8.66%
- NC(N)=N/N=C/c1c(Cl)cccc1Cl — lower, 1.72%
- CCN(CC)CCCN(c1ccccc1)C1Cc2ccccc2C1 — lower, -15.2%
- Fc1ccc(C(c2ccc(F)cc2)N2CCN(C/C=C/c3ccccc3)CC2)cc1 — lower, -23.9%
- CCN(CC)CCNC(=O)c1ccc(NC(C)=O)cc1 — lower, -0.342%
- CO[C@@]1(NC(=O)CSCC#N)C(=O)N2C(C(=O)O)=C(CSc3nnnn3C)CS[C@@H]21 — lower, 4.92%
- CC(C(=O)O)c1ccc(CC2CCCC2=O)cc1 (stereo not given) — lower, 4.68%
- O=C(O)CP(=O)(O)O — lower, 3.38%
- CCc1c(C)[nH]c2c1C(=O)C(CN1CCOCC1)CC2 (stereo not given) — lower, -5%
- Cc1nc2sccn2c(=O)c1CCN1CCC(=C(c2ccc(F)cc2)c2ccc(F)cc2)CC1 — lower, 2.52%
- CSc1ccc(C(=O)c2[nH]c(=O)[nH]c2C)cc1 — lower, 0.118%

`O=C(O)CN(CCOCCOCCN(CC(=O)O)CC(=O)O)CC(=O)O` gave an activity change, negative = cytotoxic of 12.8% [at 0.597 µM].

`NCCCNCCSP(=O)(O)O` showed an activity change, negative = cytotoxic of 0.0744% [at 9.22 µM].

With `O=C(O)CN(CCN(CC(=O)O)CC(=O)O)CCN(CC(=O)O)CC(=O)O` the “activity change, negative = cytotoxic” value was -2.96% [at 16.1 µM].
